Data: PubChem BioAssay (Tox21)
Several values for one entry are separate records, joined by “and”; a condition that tells them apart may be missing. Identical values can stand only once. Results filed as inconclusive are left out. Entries that show only a call come without a potency. Activity calls are given as the source filed them. Calls follow the shape of the full dose curve.

experiment: qHTS assay for small molecule agonists of the antioxidant response element (ARE) signaling pathway - cell viability counter screen (AID 743203); settings: ARE-bla HepG2 viability, CellTiter-Glo luminescence, 16 h; series mostly up to 73.3 µM; also: nearly all actives have a fitted effect of over 55% in size
Excerpt: National Center for Advancing Translational Sciences [NCATS]
NIH Chemical Genomics Center [NCGC]
U.S. Environmental Protection Agency [EPA]
National Institutes of Environmental Health Sciences [NIEHS]
National Toxicology Program [NTP]
U.S. Food and Drug Administration [FDA]
Oxidative stress has been implicated in the pathogenesis of a variety of diseases ranging from cancer to neurodegeneration. The antioxidant response element (ARE) signaling pathway plays an important role in the amelioration of oxidative stress. The CellSensor ARE-bla HepG2 cell line (Invitrogen) can be used for analyzing the Nrf2/antioxidant response signaling pathway. Nrf2 (NF-E2-related factor 2) and Nrf1 are transcription factors that bind to AREs and activate these genes. The CellSensor ARE-bla Hep G2 cell line contains a beta-lactamase reporter gene under control of the Antioxidant Response Element (ARE) stably integrated into HepG2 cells. The activation of the report gene under culture conditions can be detected by fluorescence intensity. This cell line has been used to screen the Tox21 10K compound library to identify agonists that induce oxidative stress. The cytotoxicity of the Tox21 compound library against the ARE-bla cell line was tested in parallel by measuring the cell viability using CellTiter-Glo assay (Promega, Madison, WI) in the same wells.
Tox21 Assay Protocol Summary:
ARE-bla HepG2 cells were dispensed at 2,000 cells/5 ul/well in 1536-well white wall/solid bottom plates using a Multidrop Combi (ThermoFisher Scientific, Waltham, MA) dispenser. After the assay plates were incubated at 37C/5% CO2 for 5 hrs, 23 nL of compounds dissolved in DMSO, positive controls or DMSO only was transferred to the assay plate by a pintool work station (Kalypsys, San Diego, CA). The plates were incubated at 37C/5% CO2 for 16 hrs, followed by addition of 4 ul/well of CellTiter-Glo reagent into the assay plates using a Flying Reagent Dispenser (Aurora Discovery, San Diego, CA). After 30 min incubation at room temperature, the luminescence intensity in the assay plates was measured using a ViewLux (PerkinElmer, Shelton, CT) plate reader.
Potency is read from the fitted curve at half-maximal effect.

| SMILES | Potency |
| --- | --- |
| CC(=O)OCC=C(C)C | inactive |
| CCCCC(CC)COC(=O)CCCCC(=O)OCc1ccccc1 (stereo not given) | inactive |
| CCC(COC(=O)CCS)(COC(=O)CCS)COC(=O)CCS | inactive |
| OC/C=C/CO | inactive |
| CC(C)=CCNc1ncnc2c1ncn2[C@@H]1O[C@H](CO)[C@@H](O)[C@H]1O | 5.96 µM (active) |
| CN(C)c1ccc(C(=C2C=CC(=[N+](C)C)C=C2)c2ccc(N(C)C)cc2)cc1 | 9.64 µM (active) and 10.9 µM (active) and 11.9 µM (active) |
| CCCC(=O)OCOC(=O)C1=C(C)NC(C)=C(C(=O)OC)C1c1cccc(Cl)c1Cl (stereo not given) | inactive |
| CC1=CCC(=C(C)C)CC1 | inactive |
| O=C(O)c1ccc2cc(C(=O)O)ccc2c1 | inactive |
| O=C(O)Cc1ccccc1Nc1c(Cl)cccc1Cl | inactive |
| O=C(O)CCN(C1(C(=O)NO)CCCC1)S(=O)(=O)c1ccc(Oc2ccc(F)cc2)cc1 | inactive |
| CC(C)NC[C@@H](O)COc1ccc(CC(N)=O)cc1 | inactive |
| FC(F)(F)c1cccc(Cl)c1 | inactive |
| Cc1cc(C(C)(C)C)cc(C)c1CC1=NCCN1 | inactive |
| C#Cc1ccc(-c2ccccc2F)cc1 | inactive |
| Nc1ccc(C(=O)O)c(O)c1 | inactive |
| CCOc1ccc2ccccc2c1C(=O)N[C@@H]1C(=O)N2[C@@H]1SC(C)(C)[C@@H]2C(=O)O | inactive |
| COc1ccc2cc1Oc1ccc(cc1)C[C@H]1c3c(cc4c(c3Oc3cc5c(cc3OC)CCN(C)[C@@H]5C2)OCO4)CCN1C | 29.8 µM (active) |
| CCC(C)[O-].CCC(C)[O-].CCOC(=O)/C=C(/C)[O-].[Al+3] | inactive |
| CCCCCCCCCCC[C@@H](C[C@@H]1OC(=O)[C@H]1CCCCCC)OC(=O)[C@H](CC(C)C)NC=O | inactive |

| SMILES | Potency |
| --- | --- |
| Cc1ccc(C)cc1 | inactive |
| CN1CCCCC1CCN1c2ccccc2Sc2ccc(S(C)=O)cc21 (stereo not given) | inactive |
| Cc1cc(C(C#N)c2ccc(Cl)cc2)c(Cl)cc1NC(=O)c1cc(I)cc(I)c1O (stereo not given) | 33.5 µM (active) |
| CN1CCN2c3ccccc3Cc3ccccc3C2C1 (stereo not given) | inactive |
| C#CC1(O)CC[C@H]2[C@@H]3CCC4=CCCC[C@@H]4[C@H]3CC[C@@]21C (stereo not given in full) | 61.1 µM (active) and 13.3 µM (active) |
| CC(C)(C)NSc1nc2ccccc2s1 | inactive |
| CC(CCc1ccccc1)NCC(O)c1ccc(O)c(C(N)=O)c1 (stereo not given) | inactive |
| CCn1c2ccccc2c2cc([N+](=O)[O-])ccc21 | inactive |
| Cc1cc(=O)oc2cc(O)cc(O)c12 | inactive |
| Cc1ccc(-c2ccccc2)cc1 | inactive |
| CCC(=O)OC(=O)CC | inactive |
| O=S(=O)(O)c1ccc(Nc2nc(Nc3ccc(/C=C/c4ccc(Nc5nc(Nc6ccc(S(=O)(=O)O)cc6)nc(N(CCO)CCO)n5)cc4S(=O)(=O)O)c(S(=O)(=O)O)c3)nc(N(CCO)CCO)n2)cc1 | inactive |
| CC(CO)Oc1ccccc1 (stereo not given) | inactive |
| COc1cccc2c1C(=O)c1c(O)c3c(c(O)c1C2=O)C[C@@](O)(C(C)=O)C[C@@H]3O[C@H]1C[C@H](N)[C@H](O)[C@H](C)O1 | 8.69 µM (active) and 13.3 µM (active) |
| Nc1ccc(NCCO)c([N+](=O)[O-])c1 | inactive |
| Nc1ccc(Oc2ccc(Cl)cc2)cc1 | inactive |
| CCN(CC)C(=O)c1cc(S(=O)(=O)Cc2ccccc2)c(N2CCC(c3ccccc3)CC2)cc1N(CC)CCN(C)C | 21.4 µM (active) |
| Cc1c(C)c([N+](=O)[O-])c(C(C)(C)C)c([N+](=O)[O-])c1C | inactive |
| CC(C)Cn1cnc2c(N)nc3ccccc3c21 | inactive |
| CN1CCN(Cc2cc(-c3ccc4[nH]c(=O)oc4c3)co2)[C@@H](c2ccc(F)cc2)C1 | inactive |
